Source: PubChem BioAssay (Tox21)
Where “and” joins values, the source holds several entries; their conditions need not be identical. Identical values can stand only once. Records with an inconclusive call do not appear. Entries that show only a call come without a potency. More than one record can exist for a structure, and the calls need not agree. Calls of active or inactive are those of the source. Calls follow the shape of the dose curve; as a rule, active = well fitted inhibition curve with a large enough effect in the repeat runs; inconclusive = weak or mixed curves; inactive = flat fitted curve, though single readings scatter.

Target: Voltage-gated inwardly rectifying potassium channel KCNH2 (Homo sapiens) (UniProt Q12809)
Sequence (Q12809 whole entry, looked up): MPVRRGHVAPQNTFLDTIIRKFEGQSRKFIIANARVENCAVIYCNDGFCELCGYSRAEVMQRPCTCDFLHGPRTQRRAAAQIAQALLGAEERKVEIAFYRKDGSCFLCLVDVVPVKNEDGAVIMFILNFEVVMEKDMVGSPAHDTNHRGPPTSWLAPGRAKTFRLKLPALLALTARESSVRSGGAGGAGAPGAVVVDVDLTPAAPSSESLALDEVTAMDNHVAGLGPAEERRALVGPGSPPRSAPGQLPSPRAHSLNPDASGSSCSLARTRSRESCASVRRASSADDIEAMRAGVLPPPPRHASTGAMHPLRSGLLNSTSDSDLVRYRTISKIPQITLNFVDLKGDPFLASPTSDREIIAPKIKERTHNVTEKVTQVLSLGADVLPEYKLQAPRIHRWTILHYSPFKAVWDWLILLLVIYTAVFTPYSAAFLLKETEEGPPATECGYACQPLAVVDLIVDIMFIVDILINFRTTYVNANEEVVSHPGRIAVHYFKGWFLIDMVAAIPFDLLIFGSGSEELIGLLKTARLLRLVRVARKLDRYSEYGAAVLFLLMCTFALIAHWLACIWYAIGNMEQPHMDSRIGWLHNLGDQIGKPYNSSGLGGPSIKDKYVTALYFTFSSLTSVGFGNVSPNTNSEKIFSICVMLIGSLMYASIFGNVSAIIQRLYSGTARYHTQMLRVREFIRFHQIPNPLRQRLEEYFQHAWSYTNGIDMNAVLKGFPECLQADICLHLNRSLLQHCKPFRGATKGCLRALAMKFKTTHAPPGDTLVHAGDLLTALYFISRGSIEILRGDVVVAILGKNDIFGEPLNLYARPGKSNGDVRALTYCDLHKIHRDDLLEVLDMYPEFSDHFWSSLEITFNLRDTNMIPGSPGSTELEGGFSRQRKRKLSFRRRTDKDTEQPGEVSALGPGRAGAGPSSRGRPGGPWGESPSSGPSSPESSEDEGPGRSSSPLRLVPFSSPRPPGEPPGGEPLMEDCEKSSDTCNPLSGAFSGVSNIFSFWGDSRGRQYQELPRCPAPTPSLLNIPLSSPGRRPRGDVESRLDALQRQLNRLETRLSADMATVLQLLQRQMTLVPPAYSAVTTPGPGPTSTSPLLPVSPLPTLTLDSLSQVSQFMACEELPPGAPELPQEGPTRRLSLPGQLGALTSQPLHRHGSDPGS
Test: Human Ether-a-go-go-Related Gene (hERG) channel small molecule antagonists: fluorescence cell-based qHTS assay (AID 1671200); also: nearly all actives have a fitted effect of over 50% in size
Conditions: hERG-U2OS cells, FluxOR thallium flux fluorescence; series mostly up to 76.8 µM; activity change, negative = inhibition: at the top concentration
Excerpt: National Center for Advancing Translational Sciences [NCATS]
U.S. Environmental Protection Agency [EPA]
National Institutes of Environmental Health Sciences [NIEHS]
National Toxicology Program [NTP]
U.S. Food and Drug Administration [FDA]
Mutations in the hERG channel cause Long QT (LQT) syndrome. LQT syndrome is a cardiac disorder which can cause ventricle arrhythmia and sudden death. Additionally, compounds which block the hERG channel can cause acquired LQT syndrome. Several FDA approved drugs have been removed from the market due to their hERG blocking activity. A cell-based hERG channel inhibition assay can be used to screen chemical compounds that inhibit hERG channel. This assay measures hERG channel activity using thallium ions as surrogate ions to measure potassium into the cells.
Tox21 Assay Protocol Summary:
hERG-U2OS cells were resuspended in culture medium and dispensed into 1536-well, black wall/clear-bottom plates at 1000cells/well/3uL using a Multidrop Combi dispenser (Thermo Fisher, Waltham, MA). After plates were incubated at 37 C overnight, 3 uL of Loading Buffer provided by FluxOR II Potassium Ion Channel Assay kit (Thermo, Carlsbad, CA) was added to each well. The assay plates were then incubated at room temperature in the dark for 1h. […] After the assay plates were incubated at room temperature for 10 min, 1 uL of Stimulus Buffer provided by FluxOR II Potassium Ion Channel Assay kit was added into each well and fluorescence intensity (480nm excitation/540nm emission) was continuously measured for 2 min at 1 second intervals using a Functional Drug Screening System (FDSS) 7000EX kinetic plate reader (Hamamatsu, Japan).
Potency is read from the fitted curve at half-maximal effect.

Row | SMILES | Potency | activity change, negative = inhibition
1 | O=Nc1ccc(O)cc1 | inactive | –
2 | CC(=O)Nc1ccc(C(=O)O)cc1 | inactive | –
3 | NC(=O)/N=N/C(N)=O | inactive | –
4 | OCC#CCO | inactive | –
5 | c1ccc2ccccc2c1 | inactive | –
6 | O=[N+]([O-])C(CO)(CO)CO | inactive | –
7 | C[C@@H]1O[C@@H](OC[C@H]2O[C@@H](Oc3c(-c4ccc(O)c(O)c4)oc4cc(O)cc(O)c4c3=O)[C@H](O)[C@@H](O)[C@@H]2O)[C@H](O)[C@H](O)[C@H]1O | inactive | –
8 | CCCCNC(N)=O | inactive | –
9 | Oc1c(Cl)cc(Cl)c(Cl)c1Cl | inactive | –
10 | CCCCOCCO | inactive | –
11 | Clc1ccc(Cl)c(Cl)c1Cl | inactive | –
12 | CC(C)(CO)COC(=O)C(C)(C)CO | inactive | –
13 | C[C@@H](O)[C@H]1C(=O)N2C(C(=O)O)=C(S[C@@H]3CN[C@H](C(=O)N(C)C)C3)[C@H](C)[C@H]12 | inactive | –
14 | Nc1cc(-c2ccncc2)c[nH]c1=O | inactive | –
15 | CC1=CC[C@H]2C[C@@H]1C2(C)C | inactive | –
16 | CCCCCCCCCC(=O)O | inactive | –
17 | O=S(=O)(O)CCS | inactive | –
18 | CCc1ccc(O)cc1 | inactive | –
19 | OC[C@@H](O)[C@@H](O)[C@H](O)[C@@H](O)CO | inactive | –
20 | CCCCCCCCCCCCN | inactive and 12.3 µM (active) | –

Row | SMILES | Potency | activity change, negative = inhibition
21 | O=C(c1ccc(O)cc1)c1ccc(O)cc1O | inactive | –
22 | CCCCC/C=C\C/C=C\CCCCCCCC(=O)OC | – | -2.53% (inactive)
23 | Cc1ccc(C)c(C)c1 | inactive | –
24 | CCC(=O)O | inactive | –
25 | C=C1C2CCC(C2)C1(C)C (stereo not given) | inactive | –
26 | CC(C)n1c(/C=C/[C@@H](O)C[C@@H](O)CC(=O)O)c(-c2ccc(F)cc2)c2ccccc21 | inactive | –
27 | Cn1c([N+](=O)[O-])cnc1COC(N)=O | inactive | –
28 | NS(=O)(=O)c1cc2c(cc1Cl)NC=NS2(=O)=O | inactive | –
29 | CCCCC(CC)COC(C)=O (stereo not given) | inactive | –
30 | CCCCCCOC(C)=O | inactive | –
31 | O=[N+]([O-])c1cc(N(CCO)CCO)ccc1NCCO | inactive | –
32 | CCOC(=O)/C=C\C(=O)OCC | inactive | –
33 | C=C1CC[C@H](O)CC1=C/C=C1\CCC[C@]2(C)[C@@H]([C@H](C)/C=C/[C@H](C)C(C)C)CC[C@@H]12 | inactive | –
34 | COCC(C)O (stereo not given) | inactive | –
35 | CC1=C(CC(=O)O)c2cc(F)ccc2/C1=C\c1ccc(S(C)=O)cc1 (stereo not given) | inactive | –
36 | CC(C)(C)C1CCC(O)CC1 (stereo not given) | inactive | –
37 | CC1(C)O[C@@H]2C[C@H]3[C@@H]4C[C@H](F)C5=CC(=O)CC[C@]5(C)[C@H]4[C@@H](O)C[C@]3(C)[C@]2(C(=O)CO)O1 | inactive | –
38 | CC(C)Cc1ccccc1 | inactive | –
39 | Cc1cc(O)cc(C)c1Cl | inactive | –
40 | CCCCCCCCC | inactive | –
